Values without a mark were called inactive.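 Rule for the calls: active = growth AUC significantly below the DMSO wells by Dunnett test; inactive = the rest.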
Assays:
Test in all cases: relative growth (AUC of 72 h growth curve relative to DMSO control, dAUC) (ratio); higher = more growth (less inhibition), active = hit call of the paper
Conditions in all cases: 20 µM
[1] = test system: Aeromonas 1 (Aeromonas sp. AE235)
Method in brief: (§1)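 For relative growth (dAUC), the spline-integrated area under the growth curve was divided by the mean of the DMSO controls. Results were averaged over three biological replicates. Each replicate used a 1:100 dilution, into 96-well plates holding each chemical at 20 µM (1% DMSO), of isolates from Icelandic stream sediments and Silwood Park soil or whole sediment communities that had been grown to carrying capacity in Luria–Bertani medium. Plates were shaken briefly before each hourly A600 reading over 72 h.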

[2] = test system: Aeromonas 2 (Aeromonas sobria)
Method in brief: as §1

[3] = test system: Aeromonas 3 (Aeromonas popoffii)
Method in brief: as §1

[4] = test system: Argrobacterium 1 (Agrobacterium sp.)
Method in brief: as §1

[5] = test system: Arthrobacter 1 (Arthrobacter humicola)
Method in brief: as §1

[6] = test system: Arthrobacter 2 (Arthrobacter humicola)
Method in brief: as §1

[7] = test system: Arthrobacter 3 (Arthrobacter sp.)
Method in brief: as §1

Community 4 = test system: Community 4
Method in brief: as §1

Community 6 = test system: Community 6
Method in brief: as §1

Community 7 = test system: Community 7
Method in brief: as §1

Community 8 = test system: Community 8
Method in brief: as §1

Community 9 = test system: Community 9
Method in brief: as §1

[8] = test system: Flavobacterium 1 (Flavobacterium glaciei)
Method in brief: as §1

[9] = test system: Flavobacterium 2 (Flavobacterium succinicans)
Method in brief: as §1

[10] = test system: Hymenobacter 1 (Hymenobacter glaciei)
Method in brief: as §1

[11] = test system: Microbacterium 1 (Microbacterium arborescens)
Method in brief: as §1

[12] = test system: Neobacillus 1 (Neobacillus soli)
Method in brief: as §1

[13] = test system: Oryzobacter 1 (Oryzobacter terrae)
Method in brief: as §1

[14] = test system: Paenibacillus 1 (Paenibacillus castaneae)
Method in brief: as §1

| SMILES | relative growth [1] | relative growth [2] | relative growth [3] | relative growth [4] | relative growth [5] | relative growth [6] | relative growth [7] | relative growth (Community 4) | relative growth (Community 6) | relative growth (Community 7) | relative growth (Community 8) | relative growth (Community 9) | relative growth [8] | relative growth [9] | relative growth [10] | relative growth [11] | relative growth [12] | relative growth [13] | relative growth [14] |
| --- | --- | --- | --- | --- | --- | --- | --- | --- | --- | --- | --- | --- | --- | --- | --- | --- | --- | --- | --- |
| N#CC(CCc1ccc(Cl)cc1)(Cn1cncn1)c1ccccc1 (configuration not stated) | 0.938 | 0.936 | 1.01 | 0.968 | 0.81 | 0.555 (active) | 0.666 (active) | 0.946 | 0.958 | 0.96 | 0.951 | 0.939 | 0.846 | 0.856 | 0.861 | 0.909 | 0.905 | 1.02 | 0.947 |
| CCCC(Cn1cncn1)c1ccc(Cl)cc1Cl (configuration not stated) | 0.932 | 0.996 | 1.01 | 1.15 | 1 | 1.02 | 0.987 | 1.11 | 1.06 | 0.902 | 1.09 | 1.12 | 1.07 | 0.966 | 0.877 | 0.99 | 1.09 | 1.05 | 1.06 |
| CCCCCCCCCCCCNC(=N)N | 0.94 | 0.928 | 0.97 | 0.233 (active) | 0.0065 (active) | 0.00389 (active) | 0.0063 (active) | 0.501 (active) | 0.407 (active) | 0.993 | 0.788 | 0.294 (active) | 0.00294 (active) | 0.832 | 0.00418 (active) | 0.881 | 0.98 | 0.00315 (active) | 0.893 |
| CC1(C)[C@H](/C=C(\Cl)C(F)(F)F)[C@@H]1C(=O)OC(C#N)c1cccc(Oc2ccccc2)c1 (some centres not stated) | 0.951 | 0.993 | 1.04 | 1.07 | 1.28 | 0.838 | 0.955 | 0.998 | 1.03 | 1.19 | 1.09 | 0.956 | 0.836 | 0.995 | 1.06 | 0.995 | 0.958 | 1.11 | 0.889 |
| CC(C)(C)[C@@H](O)[C@H](Oc1ccc(Cl)cc1)n1cncn1 | 1.02 | 1.04 | 1.03 | 1.03 | 1.15 | 1.1 | 1.02 | 1.14 | 1.12 | 0.988 | 1.02 | 1.09 | 1.01 | 1.02 | 1.05 | 0.963 | 1.04 | 1.02 | 1.12 |
| Fc1ccc(Oc2ccnc3cc(Cl)cc(Cl)c23)cc1 | 1.01 | 1.03 | 1 | 1.06 | 0.954 | 1.1 | 1.08 | 0.987 | 0.935 | 0.843 | 1.01 | 1.03 | 1.04 | 1.01 | 1.13 | 0.999 | 1.09 | 1.01 | 0.927 |
| Cc1nnc(-c2ccccc2)c(=O)n1N | 0.991 | 0.975 | 0.993 | 1.03 | 0.986 | 0.946 | 1.04 | 0.882 | 0.909 | 1.12 | 0.974 | 0.918 | 0.963 | 0.956 | 0.868 | 1.01 | 0.937 | 1.12 | 0.905 |
| O=C1C=C(N(Cc2ccc(Cl)nc2)CC(F)F)CO1 | 0.953 | 0.967 | 0.978 | 0.974 | 1.05 | 1.08 | 1.01 | 1.01 | 0.923 | 0.945 | 0.997 | 0.992 | 1.09 | 0.993 | 1.1 | 1.04 | 1.02 | 1.11 | 0.899 |

From the supplement of paper PMC12067926
